Experimental data published in PubChem BioAssay (NCI).
This is part of a sample that, as a whole, favours compounds with a hit. Of some 83,000 tested, about 20% had one in any assay.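 Single-dose data. Exposure time 48 hours. Values below 10 considered active.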 Unmarked numbers belong to inactive results. Activity calls are given as the source filed them.

System: MDA-MB-468 breast
Experiment: NCI-60 one-dose screen, 48 h (100 = growth as untreated, 0 = no growth, -100 = all killed)
Conditions: 10 µM unless noted

First: C=C(C[n+]1ccccc1)[C@@H]1CC[C@]2(C(=O)OC)CC[C@]3(C)[C@H](CC[C@@H]4[C@@]5(C)CC[C@H](O)C(C)(C)[C@@H]5CC[C@]43C)[C@@H]12
Second: CC1(C)C(=O)/C(=C\c2ccc(C(F)(F)F)cc2)C[C@]2(C)[C@H]3CC[C@@H]4[C@H]5[C@H](C(=O)/C=C/c6ccc(C(F)(F)F)cc6)CC[C@]5(CO)CC[C@@]4(C)[C@]3(C)CC[C@@H]12
The growth of the first is lower: 86.3% for the first, 104% for the second.

Compared with `COc1ccc(/C=N/OCC(O)CNCc2ccccc2)cc1OC1CCCC1` (stereo not given), `O=C(NC1CCOCC1)c1ccc2c(c1)CN(c1ncc(Cc3cccc(-n4cccn4)c3)s1)CC2` is lower in growth: 99.2% for the first, 41.4% for the second.

First: O=C(Nc1ncc(Cc2ccc(Cl)cc2)s1)c1ccc2c(c1)OCCO2
Second: CC(C)(C)c1ccc(C(=O)Nc2nc3ccc(O)cc3s2)cc1
The growth of the first is higher: 47.1% for the first, 18.6% for the second.

Going from `CC(=O)N1CCN(CCNC(=O)n2cc(-c3ccncc3)c(-c3cc(O)cc(Cl)c3)n2)CC1` to `CCOC(=O)C1=C(C)NC(=O)NC1c1ccc(OCC(=O)N/N=C/c2ccc(Cl)cc2)cc1` (stereo not given), the growth rises from 32.4% to 96.5%.

Going from `CCN(CCNc1ccc(C)c2sc3cc(Cl)ccc3c(=O)c12)CC(C)O` (stereo not given) to `Cc1cc(NC(=O)Nc2cc(Cl)ccc2C)no1`, the growth rises from 62.2% to 105%.

First: O=C1c2ccccc2CCc2ccccc21
Second: Cc1ccccc1Nc1nc2nonc2nc1Nc1cccc(C)c1C
The growth of the first is higher: 95.2% for the first, 12.3% for the second.

First: COCCOC(=O)COc1ccc(OC)cc1
Second: COc1cc(OC)c2c(=O)c3c(CC=C(C)C)cc(OC)c(O)c3oc2c1
The growth of the first is lower: 95.6% for the first, 110% for the second.

Going from `Clc1ccc(-c2csc(Nc3cccc(Nc4csc(-c5ccc(Cl)cc5)n4)c3)n2)cc1` to `COc1ccc(/C=C(\C#N)C(=O)Nc2cccc(Nc3nc(SC)nc(-c4cccc([N+](=O)[O-])c4)c3C#N)c2)cc1OC`, the growth rises from 77% to 106%.

First: CCCCCCCCN(CCO)CCCCCCCC
Second: CCCCCCCCCCN(CCCCCCCCCC)CC(=O)c1ccc2cc(Br)c3ccccc3c2c1
The growth of the first is lower: 98.7% for the first, 100% for the second.

Going from `COC1CC(N)C2OC(c3ccccc3)OCC2O1` (stereo not given) to `COC(=O)/C=C1/CCCCC1(C)C(=O)OC` (stereo not given), the growth falls from 109% to 103%.

For `O=C(CCC(=O)N(CCO)CCO)N(CCO)CCO`, the growth was 110%.

In the case of `Cc1ccc(CCC(=O)Nc2ncc(Cc3cc(Cl)ccc3Cl)s2)o1`, the growth is reported as 7.55% (active).
With `CCN(CC)CCOc1ccc(-c2nc3cc(Cl)ccc3s2)cc1` the growth was -17% (active).
`Cc1cc(N2CCCCC2)nc(NC2CCCC(Nc3ccnc4cc(Cl)ccc34)C2)n1` (stereo not given) was tested, and the growth was -77.6% (active).
`NC(=O)C(=Cc1ccc(Cl)cc1)C(N)=O` was tested, and the growth was 3.1% (active).
